# Screens from PubChem BioAssay.
# A549 tox: counter-screen for Nrf2 inhibitors: cytotoxicity in A549 cells; actives 0.16% (n = 390,000); Potency, µM (titrated, usually from 46 µM), for the others: at the highest dose activity change, negative = cytotoxicity, actives largely listed as inhibitors; A549 ARE-Fluc cells, CellTiter-Fluor viability, 18-24 h; also: potency is read from the fitted curve at half-maximal effect; % is scaled to controls: 0 for no effect and ±100 for the full control effect
#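 Cytotoxicity counterscreen: CellTiter-Fluor fluorescence was measured in A549 ARE_Fluc cells after 18-24 h of compound exposure in a concentration series. The subsequent BugLite luminescent read reports ARE-luciferase activity.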
# ALOX12 inh: inhibitors of human 12S-lipoxygenase ALOX12. P18054. purified 12hLO, xylenol orange hydroperoxide absorbance. Potency, µM (highest dose often 108 µM), inactives show at the top dose activity change, negative = inhibition, most hits filed as inhibitors. actives 1.1% (n = 580,000); also: potency is read from the fitted curve at half-maximal effect; % is scaled to controls: 0 for no effect and ±100 for the full control effect
#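 Purified human 12hLO at 150 nM in 25 mM Hepes, 0.01% Triton X-100, pH 7.0, preincubated 15 min at room temperature with compound. Reaction started with 40 uM arachidonic acid, 30 min at room temperature. Hydroperoxide measured by Fe-xylenol orange, 573/405 nm absorbance ratio.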
# Nrf2 ARE act: activates Nrf2 signaling. AREc32 ARE-luciferase reporter (MCF7-derived line), luminescence, 24 h. Potency, µM (titrated, usually from 46.1 µM), inactives show at the top dose activation, usual class: activators. actives 0.31% (n = 410,000); also: potency is read from the fitted curve at half-maximal effect; % of control where 0% means no effect; nearly all actives have a fitted effect of over 65% in size
#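 ARE-driven firefly luciferase activity in AREc32 cells measured after a 24 hr compound exposure at 37 deg C, using Steady-Glo reagent and a 30 min room-temperature hold.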
# Nrf2 block: inhibitors of Nrf2 signaling. A549 ARE-Fluc reporter, luciferase luminescence, 18-24 h. Potency, µM (top dose mostly 46 µM), without a hit: at the top dose activity change, negative = inhibition, most hits filed as inhibitors. actives 2.1% (n = 360,000). AID 504444; also: potency is read from the fitted curve at half-maximal effect; % is scaled to controls: 0 for no effect and ±100 for the full control effect; nearly all actives have a fitted effect of over 60% in size
#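 Two sequential reads on A549 ARE_Fluc cells exposed to compound for 18-24 h: a CellTiter-Fluor fluorescence read for viability, then a luciferase luminescence read for Nrf2/ARE activity.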
# LDHA block: LDHA (human) enzyme inhibition; P00338; purified LDHA, NADH/diaphorase-resazurin fluorescence; active compounds read low; activity change, % (values are at about 110 or 230 µM); actives 0.15% (n = 480,000); AID 1347041; in the data active = activity change below about -30%; inconclusive = mostly about -25% to -30%;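 also: plate controls were DMSO wells for no effect and wells without enzyme for full effect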
#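 Human LDH5 (2 nM) was incubated with 0.06 mM NADH and 0.2 mM pyruvate for 5 min at room temperature in Tris pH 7.4. Remaining NADH was coupled through diaphorase/resazurin, and resorufin fluorescence was read at 0 and 20 min.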
# ERG Ets-DNA blk: blocks human ERG Ets domain binding to DNA; P11308; fluorescence polarization, His-ERG Ets domain / labelled DNA; Potency, µM (top dose mostly 76.9 µM), for inactives: at the highest dose FP activity, negative = inhibition, usual class: inhibitors; actives 0.028% (n = 370,000); active = well fitted inhibition curve with a large enough effect in the polarisation, with a control signal flat; inconclusive = small, poorly fitted or top-dose-only effect, or effect the other way, or a change in a side signal; inactive = no such curve, though single readings can be large or run the other way; the % refers to the polarisation;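 also: polarization taken with two DNA probes labelled with fluorescein and Texas red; potency is read from the fitted curve at half-maximal effect; % of control where 0% means no effect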
# Target sequence (P11308 whole entry, looked up, the tested form may be a part): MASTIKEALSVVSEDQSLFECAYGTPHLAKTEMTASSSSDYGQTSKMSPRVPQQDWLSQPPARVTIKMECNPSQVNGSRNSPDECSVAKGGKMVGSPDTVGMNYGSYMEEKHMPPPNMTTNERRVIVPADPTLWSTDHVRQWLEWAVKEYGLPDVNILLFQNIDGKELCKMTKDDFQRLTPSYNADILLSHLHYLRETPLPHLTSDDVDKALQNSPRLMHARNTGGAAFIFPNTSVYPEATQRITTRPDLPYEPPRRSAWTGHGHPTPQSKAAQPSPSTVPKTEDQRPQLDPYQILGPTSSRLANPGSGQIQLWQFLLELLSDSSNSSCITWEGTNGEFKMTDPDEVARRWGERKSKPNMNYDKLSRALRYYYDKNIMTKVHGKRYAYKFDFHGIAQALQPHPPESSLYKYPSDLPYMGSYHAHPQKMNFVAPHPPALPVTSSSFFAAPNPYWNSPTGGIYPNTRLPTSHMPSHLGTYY
#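 His-tagged ERG Ets domain (1 uM in the protein solution; 300mM KCl, 50mM Tris-HCl, 1mM EDTA, 1mM DTT, pH 7.5) received compound, then a probe mix of 5 nM fluorescein-DNA and 100nM Texas-615-DNA. Fluorescence polarization was read for both dyes.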
# The depositor's hits bear a star; ? = inconclusive; / = not tested or not shown; [ ] = dose if it differs, or a comment. A selection: hits, their analogues and other compounds. The true share with any hit is near 2.7%. Unless noted, calls follow the shape of the dose curve; as a rule, active = well fitted curve in the direction sought with a large enough effect; inconclusive = small, poorly fitted or top-dose-only effect, or another doubt; inactive = no such curve, though single readings can be large; an effect the other way counts as inactive or inconclusive.
SMILES,A549 tox,ALOX12 inh,Nrf2 ARE act,Nrf2 block,LDHA block,ERG Ets-DNA blk
CCc1cccc(NC(=O)c2nc3ccccc3nc2N(CC)CC)c1,/,-9%,/,/,5,/
COc1ccc(-n2nnnc2SCC(=O)Nc2nc3c(s2)CCCC3)cc1,-15%,-1%,0%,16µM*,1,2%
N#CC1=C(N)OC2=C(C(=O)CC(c3cccs3)C2)C1c1ccccc1 (stereo not given),/,?,/,/,13,/
CCC/C=C/CO,/,7%[176 µM],/,/,/,/
COc1ccc(CC(=O)O/N=C(\N)c2ccncc2)cc1OC,/,8%,4%,/,1,/
N/C(=N\OC(=O)c1cccc(Br)c1)c1ccccc1,-1%,4%,7.1µM*,/,-6,-23%
COc1cc(/C=C2\SC(=O)N(Cc3ccc(Cl)cc3)C2=O)cc([N+](=O)[O-])c1O,15µM*,-102%,0%,15µM*,2,0%
O=C(NCc1ccc2c(c1)OCO2)c1cccc(S(=O)(=O)N2CCCCC2)c1,-9%,12%,0%,15µM*,3,-8%
CC(=O)c1ccc(N2CCN(C(=O)c3csc(-c4ccccc4)n3)CC2)cc1,/,4%,/,/,-7,/
CCN(CC)S(=O)(=O)c1ccc2oc(SCc3ccc(F)cc3)nc2c1,-17%,11%,2%,18µM*,0,-22%
C/C(=N\NC(=S)NC(C)C)c1ccccc1,2%,?,3%,2%,-8,-10%
Cc1ccc(C)n1C1C(=O)N(Cc2ccc(C(F)(F)F)cc2)c2ccc(F)cc21 (stereo not given),/,25µM*,/,/,/,/
O=C(CSc1nnc(Cc2cccs2)n1-c1ccccc1)Nc1ccc2c(c1)OCCO2,-11%,14%,3%,4%,0,3%
COCC1CN(C(C)=O)CC12CCN(C(=O)C1CNC1)CC2 (stereo not given),/,25µM*,/,/,/,/
Cc1ccc(NC(=O)CCC(=O)O)cc1F,3%,-4%,0%,0%,-4,-6%
Cc1ccc(C(=O)/C=C/c2ccc(-c3ccc(Cl)c(Cl)c3)o2)cc1,/,-81%,/,/,5,/
CCn1c(CSc2nc3ccccc3s2)n[nH]c1=S,0%,32µM*,-1%,?,-7,-14%
Cc1ccccc1-c1csc(=S)[nH]1,/,?,/,/,-3,/
O=C(c1ccc(Cl)cc1)N1CC2(CCN(CC3CC3)CC2)Cc2ccccc21,/,3%[6.33 µM],/,/,/,/
CCOc1ccc(NC(=O)c2ccc(F)c(S(=O)(=O)N3CCN(c4ccccn4)CC3)c2)cc1,-14%,-16%,1%,?,-4,-1%
CCOC(=O)c1[nH]c(C)c(/C(Br)=C/Br)c1C,/,6.3µM*,/,/,9,/
CCNC(=O)Cn1cnc2c(c(C)c(C)n2-c2ccc(Cl)cc2)c1=O,/,-76%,/,/,0,/
CN1CCCN(C2C3CC4CC(C3)CC2C4)CC1 (stereo not given),8%,?,2%,26%,-17,-5%
O=C(CC1C[C@H](C(=O)N2CCOCC2)[C@@]2(CCC3CCCC3)c3[nH]c4ccccc4c3CCN2C1=O)NCC12CC3CC(CC(C3)C1)C2 (stereo not given in full),?,-27%,0%,23µM*,0,?
Cc1ccc([C@H]2C(C(=O)O)=C[C@@H](CC3CCCC3)N2S(=O)(=O)c2ccc(C)cc2)cc1,-2%,40µM*,1%,?,-1,-14%
SMILES,A549 tox,ALOX12 inh,Nrf2 ARE act,Nrf2 block,LDHA block,ERG Ets-DNA blk
COc1ccc(CN2Cc3[nH]cnc3C[C@H]2c2nc(-c3ccc(C)cc3)no2)cc1,/,43%[176 µM],/,/,/,/
Cc1ccc(NC(=O)CC(=O)c2ccc([N+](=O)[O-])cc2)cc1S(=O)(=O)Nc1cccc(Cl)c1,?,-11%,0%,16µM*,-9,0%
NNC(=S)NCCc1ccccc1,3%,?,8%,2%,-6,2%
CC(C)(C)OC(=O)N1CCCC1C(=O)NCc1ccc(Cl)cc1Cl (stereo not given),/,23%,/,/,1,/
CCOC(=O)c1ccc(N2C(=O)c3n[nH]c(-c4ccco4)c3C2c2ccc(F)cc2)cc1 (stereo not given),-17%,?,-3%,?,-17,-6%
Cc1nn2c(-c3ccco3)nnc2c2ccccc12,-9%,-19%,0.56µM*,23%,0,?
CN(C)/C=C/C(=O)c1ccc(Oc2ccccc2)cc1,3%,5µM*,0%,?,-7,2%
O=C(O)C1(C(=O)O)CCC1,2%,-21%,0%,-3%,-6,0%
COc1ccc(-c2nc(NC(=O)c3c(C)noc3C)sc2C)cc1,-17%,-15%,1%,?,-1,1%
CCc1ccc(C2c3c(-c4ccccc4)n[nH]c3C(=O)N2c2ccc(C(=O)O)cc2)cc1 (stereo not given),0%,40µM*,6%,-22%,-10,-1%
CN(C)c1ccc(/C=N/NC(=O)C(c2ccccc2)c2ccccc2)cc1,/,15%,/,/,11,/
Cc1cccc(NC(=S)NCc2ccco2)n1,-3%,?,13µM*,-12%,-4,-4%
CC1=C(c2ccc(Cl)cc2)S(=O)(=O)N=C1N1CCN(c2cccc(C)c2)C(C)C1 (stereo not given),-4%,-24%,0%,23µM*,-8,-5%
CCOC(=O)c1[nH]c(C)c(C(=O)OC)c1C,0%,210%,2%,4%,-7,1%
O=C(C=Cc1cccs1)c1cccs1,0%,-23%,22µM*,1%,-8,-3%
Clc1cccc(/C=N/Nc2nnc(Cl)c3ccccc23)c1,-1%,-16%,?,?,-6,/
Cc1ccn2cc(-c3c(-c4ccccc4Cl)n(C)c(=O)n(C)c3=O)nc2c1,/,-13%,/,/,8,/
OCCCn1c(-c2ccccc2)csc1=Nc1ccccc1,5%,-22%,7%,-17%,1,-6%
Cc1cc(-c2nnc(SCC(=O)Nc3ccccc3)n2C)no1,4%,21%,0%,?,-5,-2%
